IMPase Li cell: cell-permeable IMPase inhibitors with lithium potentiation. CHO-M1 cells, IP1 TR-FRET (IP-One), carbachol + lithium. 210,000 tested, 0.35% active. AID 1457. Potency, µM (titrated, usually from 59.4 µM), for inactives: at the top dose activity, negative = IMPase inhibition, most hits filed as inhibitors;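 note: IP1 builds up when IMPase is blocked and the TR-FRET signal falls; potency is the fitted concentration of half-maximal effect; plate controls were basal vehicle for no effect and high inhibitor control for full effect; nearly all actives have a fitted effect of over 50% in size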
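Lithium-sensitised IP1 accumulation assay; M1-expressing CHO cells treated 30 min at 37C with compound. Competitive antibody detection by time-resolved FRET followed a 10 min room-temperature lysis step.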
IMPase cell inh: membrane-permeable compound that blocks inositol monophosphatase. CHO-M1 cells, IP1 accumulation, HTRF TR-FRET ratio. inhibition (IP1 accumulation), % at 46.1 µM. 120,000 tested, under 10 active. AID 901; active = well fitted curve in the direction sought with a large enough effect in the signal ratio, not every such curve was filed as active; inconclusive = small, poorly fitted or top-dose-only effect, or a change in a side signal; inactive = no such curve, though single readings can be large or run the other way; the % refers to the signal ratio;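 note: cells stimulated with carbachol in lithium chloride buffer; plate controls were DMSO basal wells for no effect and reference inhibitor wells for full effect; higher means more IMPase inhibition seen as more IP1 and lower FRET ratio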
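CHO-M1 cells (CHO stably expressing M1 receptor), compound up to 46 uM final, stimulated with carbachol (50 uM as added) in buffer with 50mM LiCl, pH 7.4, 30 min at 37C. Cytosolic IP1 read by TR-FRET; AC50 from Hill fits.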
NPSR antag: neuropeptide S receptor (human) antagonism, cAMP. 220,000 tested, 1% active. Potency, µM (doses to about 38.3 µM), for inactives: at the highest dose activity change, negative = inhibition, actives largely listed as inhibitors. Q6W5P4. CHO-NPSR cells, cAMP TR-FRET, antagonist mode; note: potency is the fitted concentration of half-maximal effect; nearly all actives have a fitted effect of over 50% in size
ALDH1A1 inh: ALDH1A1 (human) enzyme inhibition. P00352. Purified ALDH1A1, NADH fluorescence, propionaldehyde substrate. Potency, µM (top dose mostly 75.3 µM), without a hit: at the top dose activity, negative = inhibition, usual class: inhibitors. 220,000 tested, 7.3% active; active = well fitted inhibition curve with a large enough effect, not every such curve was filed as active; inconclusive = small, poorly fitted or top-dose-only effect, or another doubt; inactive = no such curve, though single readings can be large or run the other way;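 note: potency is the fitted concentration of half-maximal effect; plate controls were no enzyme wells and a reference inhibitor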
Target sequence (P00352 whole entry, looked up): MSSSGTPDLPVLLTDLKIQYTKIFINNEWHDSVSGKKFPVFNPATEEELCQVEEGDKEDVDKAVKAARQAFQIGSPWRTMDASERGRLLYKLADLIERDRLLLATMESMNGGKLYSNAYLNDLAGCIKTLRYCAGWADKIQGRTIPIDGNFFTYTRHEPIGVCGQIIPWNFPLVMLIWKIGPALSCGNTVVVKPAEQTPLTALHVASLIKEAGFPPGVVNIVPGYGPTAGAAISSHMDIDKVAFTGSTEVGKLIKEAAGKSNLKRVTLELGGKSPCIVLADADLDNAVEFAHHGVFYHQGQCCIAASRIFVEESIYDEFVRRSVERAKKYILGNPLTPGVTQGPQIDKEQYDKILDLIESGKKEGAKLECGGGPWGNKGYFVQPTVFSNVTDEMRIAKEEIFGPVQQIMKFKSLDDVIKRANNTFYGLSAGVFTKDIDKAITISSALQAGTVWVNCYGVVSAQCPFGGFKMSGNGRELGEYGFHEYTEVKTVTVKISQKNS
ALOX12 inhib: blocks human 12-lipoxygenase activity | P18054 | purified 12-hLO, xylenol orange hydroperoxide absorbance | 150,000 tested, 0.12% active | Potency, µM (series often up to 57.1 µM), inactives show at the top dose activity change, negative = inhibition, actives largely listed as inhibitors; note: potency is the fitted concentration of half-maximal effect; nearly all actives have a fitted effect of over 55% in size
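Purified human 12hLO (150 nM), preincubated 15 min with compound, then 40 uM arachidonic acid for 30 min, room temperature, Hepes pH 7.0 with 0.01% Triton X-100. Hydroperoxide detected by ferrous iron/xylenol orange; 573/405 nm absorbance ratio gives reaction progress.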
HPGD block: blocks human HPGD enzyme activity; P15428; purified HPGD, NADH fluorescence kinetic, PGE2 substrate; Potency, µM, without a hit: at the top dose activity change, negative = inhibition, hits mostly inhibitors; 150,000 tested, 4.3% active; AID 894; active = well fitted inhibition curve with a large enough effect, not every such curve was filed as active; inconclusive = small, poorly fitted or top-dose-only effect, or another doubt; inactive = no such curve, though single readings can be large or run the other way; note: potency is the fitted concentration of half-maximal effect
Target sequence (P15428 whole entry, looked up): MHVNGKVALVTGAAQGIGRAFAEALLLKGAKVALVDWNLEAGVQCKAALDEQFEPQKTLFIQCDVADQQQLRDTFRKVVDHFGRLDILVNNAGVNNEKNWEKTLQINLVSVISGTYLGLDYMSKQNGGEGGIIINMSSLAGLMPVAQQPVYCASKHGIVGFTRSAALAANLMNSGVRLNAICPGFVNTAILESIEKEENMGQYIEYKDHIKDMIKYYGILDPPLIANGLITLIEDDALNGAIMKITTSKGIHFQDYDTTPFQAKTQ
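20 nM HPGD preincubated 15 min at room temperature with compound in 50 mM Tris-HCl pH 8, 0.01% Tween 20. Started with 1 mM NAD+ and 30 uM prostaglandin E2; NADH fluorescence (360/450 nm) read 5 times over 30-s intervals, last minus first.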
* hit, by the source's call; ? = inconclusive; nt = no result given; [ ] = dose if it differs, or a comment. Rows were chosen to be rich in hits. Some 8.9% of all compounds tested hit in one or more screens of this group. Unless noted, calls come from the whole dose curve; as a rule, active = well fitted curve in the direction sought with a large enough effect; inconclusive = small, poorly fitted or top-dose-only effect, or another doubt; inactive = no such curve, though single readings can be large; an effect the other way counts as inactive or inconclusive. Unless noted, % is set by controls: 0 for no effect and ±100 for the full control effect.

SMILES | IMPase Li cell | IMPase cell inh | NPSR antag | ALDH1A1 inh | ALOX12 inhib | HPGD block
N#Cc1c(N)c(C(=O)c2ccc(Cl)cc2)n2c1CCC2 | 4%[38.3 µM] | 11 | -5%[7.67 µM] | 2% | -1% | -4%
O=c1cc(CN2CCN(c3ccccc3O)CC2)nc2sccn12 | 0%[38.3 µM] | -11 | -10%[46.1 µM] | 25µM* | -10% | ?
COc1ccc(C(=O)CSc2nc3ccccc3n2CC(=O)c2ccccc2)cc1 | 14%[38.3 µM] | 11 | ? | 25µM* | -5% | -5%
CC(C)N1C(=O)C(O)(C2COC(C)(C)CC2=O)c2ccccc21 (configuration not stated) | -4% | nt | -14% | ? | nt | nt
CCSC(=Nc1ccccc1)C1=C(O)COC1=O | 5%[38.3 µM] | -4 | 1%[46.1 µM] | -2% | 23% | -5%
C=CCc1c(C)nc(SC)nc1Nc1ccc(C(=O)O)cc1 | -1%[38.3 µM] | -1 | -12%[46.1 µM] | -2% | 1% | -20%
Cc1cc([N+](=O)[O-])ccc1NC(=O)c1ccco1 | 15% | nt | -12% | 16µM* | nt | nt
CC(C)Cc1cc(-c2ccco2)c(C#N)c(N)n1 | -7%[38.3 µM] | 4 | -5%[46.1 µM] | ? | -16% | ?
COc1ccc(OC)c(CCNC(=O)CSc2ccsc2[N+](=O)[O-])c1 | 7% | nt | -15% | 13µM* | nt | nt
CCOC(=O)C1CCCN(Cc2ccc3c(c2)OCO3)C1 (configuration not stated) | 11% | ? | 15%[46.1 µM] | 13µM* | -6% | 6%
CN1CCc2cccc3c2C1Cc1ccc(O)c(O)c1-3 (configuration not stated) | 19% | nt | -12%[46.1 µM] | ? | -6% | 5µM*
CCOC(=O)Cn1nnnc1CN(CCc1ccccc1)Cc1cc2cc(CC)ccc2[nH]c1=O | 37%[38.3 µM] | 2 | ? | ? | -11% | -5%
O=C(C1CCN(c2ncnc3c2sc2cccc(F)c23)CC1)N1CCCC1 | nt | nt | 10% | nt | nt | nt
CCCN(CCC)C(=O)COc1cc(=O)n(CC)c2ccccc12 | 8% | 1 | -6% | -7% | -2% | 25µM*
O=C(NCCO)C(=O)NCC1OCCCN1S(=O)(=O)c1cccs1 (configuration not stated) | -7% | nt | 3% | 18µM* | -1% | -4%
COc1ccc(OC)c(C2C=C(c3ccc(C)c(C)c3)Nc3nnnn32)c1 (configuration not stated) | 8%[38.3 µM] | -5 | -12%[46.1 µM] | 20µM* | -10% | -19%
N#CCc1ccc(Oc2ncc(C(F)(F)F)cc2Cl)cc1 | -6% | nt | -8% | 4% | nt | nt
CC(c1ccccc1)C1CC(=O)N(c2ccc(C(=O)O)cc2)C1=O (configuration not stated) | 0%[38.3 µM] | 8 | 13%[46.1 µM] | -4% | -5% | -12%
O=C(N/N=C/c1ccc(N2CCCCC2)o1)c1ccccc1 | 10% | nt | -1% | 25µM* | -8% | 16µM*
CCOc1cc(NC(=O)c2ccco2)c(OCC)cc1NC(=O)CCc1ccc(OC)cc1 | -3%[38.3 µM] | -8 | -10%[46.1 µM] | ? | -3% | ?
Cc1cc(C(=O)CCl)c(C)n1-c1cccc(S(=O)(=O)N2CCOCC2)c1 | 12% | nt | -31% | 0.18µM* | nt | nt
COc1ccc(Br)cc1/C=N/NC(=O)c1ccc(OC)c(OC)c1 | -1% | nt | -39% | 6% | nt | nt
Cc1cc(=O)[nH]c(N/N=C/C2=C(N3CCOCC3)C(=C\c3ccc(Cl)cc3)/CC2)n1 | 11% | nt | -15% | 11µM* | -21% | -20%
COc1cc(C2Nc3ccc4ncccc4c3C3=C2C(=O)CCC3)cc(OC)c1O (configuration not stated) | 25%[38.3 µM] | 3 | 3%[46.1 µM] | -3% | -7% | -8%
O=C(/C=C/c1ccccc1)NCCSCc1ccccc1 | 10% | nt | 0% | 1µM* | -1% | 3.2µM*
SMILES | IMPase Li cell | IMPase cell inh | NPSR antag | ALDH1A1 inh | ALOX12 inhib | HPGD block
N#Cc1c(-c2ccco2)c2c([nH]c1=S)CCCC2 | -23% | -15 | 1%[46.1 µM] | 20µM* | 0% | 16µM*
COc1cc(C(=O)N/N=C/C2CC=CCC2)cc(OC)c1OC (configuration not stated) | -1% | nt | -31% | 11µM* | -3% | -10%
O=C(CSc1nnnn1C1CCCC1)N1CCCc2ccccc21 | 29%[38.3 µM] | ? | -8%[46.1 µM] | 10µM* | 1% | -13%
CCCC(=O)c1ccc(N2CCCC2)c(F)c1 | 1% | -1 | 3%[46.1 µM] | ? | -4% | 22µM*
Cc1ccc(/C=N/NC(=O)CSc2nc3ccccc3s2)o1 | 8% | nt | 9% | 11µM* | -2% | 14µM*
CCOC(=O)c1c(CSc2ccccc2)n(C)c2cc(Br)c(O)c(CN(C)C)c12 | nt | nt | 32%[7.67 µM] | nt | nt | nt
Cn1cccc1/C=C1\CC(C(C)(C)C)C/C(=C\c2cccn2C)C1=O (configuration not stated) | 41%[38.3 µM] | 3 | 10µM* | ? | -7% | -15%
O=C1c2ccccc2-c2ccc(C(=O)N3CCOCC3)cc21 | 14%[38.3 µM] | 7 | 0%[46.1 µM] | -4% | -4% | 11µM*
COC(=O)[C@@]1(Cc2ccc(F)cc2)[C@H]2c3cc(C(=O)N(C)C)n(Cc4ccc(C)o4)c3C[C@H]2CN1C(=O)c1ccccc1 | 13% | nt | nt | -8% | -7% | 18µM*
COc1cc(CN2CCN(c3ccccc3F)CC2)c([N+](=O)[O-])cc1OC | 2% | nt | 8% | 28µM* | -4% | 7%
COC(=O)c1c(-c2ccc(C(C)(C)C)cc2)csc1NC(=O)C1C2CCC(O2)C1C(=O)O (configuration not stated) | 1% | nt | -18% | 5µM* | -4% | 3.2µM*
CCOC(=O)COc1ccc(S(=O)(=O)c2ccc(OCC(=O)OCC)cc2)cc1 | -4%[38.3 µM] | 0 | ? | -5% | 3% | -3%
O=C(NCC(=O)N(Cc1ccccc1)C(C(=O)NC1CCCC1)c1cccnc1)c1ccco1 (configuration not stated) | 4% | 6 | 0%[46.1 µM] | ? | -2% | -9%
COc1ccc(CNC(=O)c2c(-c3cc(Cl)c(OC)c(Cl)c3)noc2C)cc1 | ? | 2 | -30%[46.1 µM] | 0.045µM* | -4% | -7%
COC(=O)c1ccc2c(=O)n(CC3CCCO3)c(SCC(=O)Nc3ccccc3Cl)nc2c1 (configuration not stated) | -5%[38.3 µM] | -9 | -17%[46.1 µM] | 16% | -1% | -9%
COc1cccc(OC)c1C(=O)Nc1nnc(-c2cccs2)s1 | -10% | nt | 21% | 7.9µM* | nt | nt
CC1CC(C)CN(C(=O)Cn2c(=O)n(CCCCC(=O)NC3CCCC3)c(=O)c3ccccc32)C1 (configuration not stated) | 17%[38.3 µM] | 13 | -15%[46.1 µM] | 10% | -2% | -24%
O=C(NCCCN1CCOCC1)c1ccc(NC(=O)C2COc3ccccc3O2)cc1 (configuration not stated) | 13% | nt | 25% | 5% | nt | nt
CCCCCn1c(CN2CCN(C(=O)c3ccco3)CC2)nc2c1c(=O)n(C)c(=O)n2C | nt | nt | -15% | nt | nt | nt
COCC(=O)N1CCN(c2ccc([N+](=O)[O-])cc2)CC1 | -4%[38.3 µM] | 2 | 4%[46.1 µM] | -3% | -9% | -12%
CCOC(=O)C1CCCN(C(=O)/C=C/c2ccc(Cl)cc2)C1 (configuration not stated) | 4% | nt | 14% | -6% | nt | nt

Screening results from PubChem.
